Common to all, as to experiment: NCI-60 one-dose screen, 48 h (100 = growth as untreated, 0 = no growth, -100 = all killed)
Settings in all cases: 10 µM unless noted

In assay [1] the test system is SR leukemia.
Assay [2] deals with RPMI-8226 leukemia.
For assay [3], the system named is OVCAR-8 ovarian.
Assay [4] relates to OVCAR-5 ovarian.
The subject of assay [5] is OVCAR-4 ovarian.
In assay [6] the test system is SK-OV-3 ovarian.
Assay [7] deals with IGROV1 ovarian.
For assay [8], the system named is OVCAR-3 ovarian.
In assay [9] the test system is HS 578T breast.
Assay [10] concerns NCI/ADR-RES ovarian.

Molecules are shown by their SMILES. The panel holds about 83,000 compounds, 20% with a hit somewhere; the sample as a whole holds those more often.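 Single-dose data. Exposure time 48 hours. Values below 10 considered active.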 A number with no mark means an inactive call. Calls of active or inactive are those of the source.

Regarding `O=C(/C=C/C12c3ccccc3C(c3ccccc31)C1C(=O)NC(=O)C12)c1ccc(I)cc1` (stereo not given), the growth in assay [1] is 25.2%; in assay [2] it was 3.09% (active); in [3], 35.6%; in assay [4], 73.4%; in assay [5] it was 84.8%; in assay [6], 83%. Moreover, the growth is 55.6% in assay [7], 9.43% (active) in assay [8], 49.1% in [9] and 50.9% in assay [10].

Take `COc1ccccc1S(=O)(=O)Nc1ccc2c3c(cc(CCC(=O)NCCCCNc4cccc5c4C(=O)N(C4CCC(=O)NC4=O)C5=O)cc13)C(=O)N2C` (stereo not given): the growth in [1] was 13.9%; in assay [2], 53.6%; in assay [3] it was 4.39% (active); in [4], 42%; in [5], -19.8% (active); in assay [6], 34.6%. Moreover, the growth was -9.53% (active) in assay [7], 30% in assay [8], -17.8% (active) in assay [9] and 88.2% in [10].

`COc1ccc(N/N=C/c2cn(-c3ccc(C(=O)O)cc3)nc2-c2cc3ccccc3oc2=O)cc1`: the growth was 44.8% in assay [1]; 51.6% in assay [2]; 65.4% in assay [3]; 70.2% in assay [4]; 79% in assay [5]; 99.1% in [6]. Besides, the growth in [7] was 71.5%; in assay [8], 74.1%; in assay [9] it was 106%; in assay [10], 67.6%.

In the case of `COC(=O)/C=C1/SC(=NCc2ccccc2)N(CCc2c[nH]c3ccccc23)C1=O`, the growth in assay [1] was 29.8%; in assay [2], 52.4%; in assay [3], 67.6%; in assay [4] it was 110%; in assay [5] it was 78.1%; in assay [6] it was 111%. Besides, the growth in assay [7] is 92.1%; in [8] it was 79.1%; in assay [9] it was 79.7%; in assay [10], 80.6%.

Turning to `O=C(/C=C/c1cccc(Oc2ccccc2)c1)c1ccc(Nc2nc(Nc3ccc(F)cc3)nc(Nc3ccc(Cl)cc3)n2)cc1`, the growth in assay [1] is -14.9% (active); in assay [2], 25.4%; in assay [3], 104%; in [4] it was 99.5%; in assay [5] it was 97.9%; in [6], 120%. Further, the growth in assay [7] was 94%; in assay [8] it was 104%; in assay [9], 109%; in assay [10] it was 96.8%.

As for `Cn1c2ccccc2c2c3c(c4c5cc(Br)ccc5n(C)c4c21)C(=O)N(O)C3=O`, the growth in [1] is 18.6%; in [2], 10.8%; in assay [3], 24.8%; in assay [4], 92.6%; in assay [5] it was 53.7%; in assay [6], 3.4% (active). Further, the growth in [7] was 21.5%; in assay [8], 6.42% (active); in [9], 61.9%; in [10], 6.86% (active).

As for `COCC(=O)Oc1cc(-c2ccc(C)cc2C)c(OC(=O)COC)c(-c2ccc(C)cc2C)c1`, the growth was 20.6% in assay [1]; 34.2% in [2]; 59.5% in assay [3]; 38.1% in assay [4]; 50.5% in [5]; 66.2% in [6]. Moreover, the growth is 50.1% in [7], 51.9% in assay [8], 55% in assay [9] and 68.2% in [10].

Turning to `O=[N+]([O-])c1ccccc1Sc1ccccc1[N+](=O)[O-]`, the growth in [1] is 104%; in assay [2], 95.4%; in assay [3], 102%; in [4] it was 93.1%; in assay [5] it was 95.9%; in assay [6] it was 90.9%. In addition, the growth was 105% in [7], 92.4% in assay [8], 95.8% in assay [9] and 96.2% in assay [10].

For `COCCn1cc(-c2csc(-c3c[nH]c4ccc(F)cc34)n2)c2cccnc21`, the growth in [1] was 9.53% (active); in assay [2], 21.4%; in assay [3] it was 34%; in assay [4] it was 60.9%; in assay [5], 37.6%; in assay [6], 49.7%. Further, the growth was 42% in [7], 15.2% in assay [8], 52.2% in [9] and 7.39% (active) in assay [10].

For the compound `C=C1C(=O)O[C@H]2[C@H]1CC/C(CNC(=O)Cc1c[nH]c3ccccc13)=C\CC[C@@]1(C)O[C@@H]21`, the growth in [1] is -13.6% (active); in assay [2], -0.862% (active); in [3], 9.54% (active); in [4], 46.2%; in assay [5], 38.2%; in [6], 106%. For the same compound, the growth in [7] is 27.7%; in [8], -5.5% (active); in [9], 78.1%; in assay [10], 89.9%.

Consider `Cc1ccccc1N1CCN(C(=S)c2ccccc2)CC1`, for which the growth in assay [1] was 104%; in assay [2] it was 115%; in assay [3] it was 96.4%; in assay [4], 93.4%; in assay [5], 90.6%; in [6] it was 98.1%. In addition, the growth was 57.2% in [7], 108% in assay [8], 106% in assay [9] and 102% in [10].

`CN1C(=O)N2CN3CCCN(C3)CN3C(=S)NC1C23` (stereo not given): the growth in [1] was 97.4%; in assay [2], 93.6%; in assay [3], 101%; in assay [4] it was 109%; in [5] it was 102%; in assay [6], 93.3%. Moreover, the growth in assay [7] is 104%; in assay [8] it was 107%; in assay [9], 101%; in assay [10] it was 109%.

Consider `COC1/C=C/OC2(C)Oc3c(C)c(O)c4c(O)c(c(/C=N/N(c5ccccc5)c5ccccc5)c(O)c4c3C2=O)NC(=O)C(C)=C/C=C/C(C)C(O)C(C)C(O)C(C)C(OC(C)=O)C1C` (stereo not given), for which the growth in assay [1] was 30.9%; in assay [2] it was 22.6%; in assay [3], 63.3%; in assay [4], 124%; in assay [5], 69.5%; in [6], 84.8%. For the same compound, the growth was 100% in assay [7], 59.1% in [8], 62.2% in assay [9] and 91.9% in [10].

With `C=CC(=O)Nc1cccc(Oc2nccc(Nc3nnc(-c4ccc(Br)cc4)s3)n2)c1`, the growth in assay [1] is 89.3%; in [2] it was 87.4%; in assay [3], 98.5%; in [4], 95.4%; in assay [5], 86.4%; in assay [6], 91%. Moreover, the growth in assay [7] is 101%; in assay [8] it was 102%; in [9], 93.4%; in [10] it was 99.8%.

On to `COc1ccc(C(O)c2cc3c(N)c(C(=O)Nc4cccc5ccccc45)sc3nc2C)cc1` (stereo not given), for which the growth in assay [1] is 12.7%; in assay [2], 18.3%; in [3], 10.9%; in assay [4], 21.5%; in assay [5], 34.5%; in assay [6] it was 18.3%. Further, the growth is 9.69% (active) in assay [7], 0.772% (active) in assay [8], -9.07% (active) in assay [9] and 4.32% (active) in [10].

On to `CCN1C(=O)N(CC)C2C1NN=c1s/c(=C\c3ccc(OC)cc3)c(=O)n12` (stereo not given), for which the growth in assay [1] is 12.1%; in assay [2], 20.6%; in assay [3], -2.81% (active); in assay [4], 29.4%; in assay [5], 46.3%; in assay [6] it was 40.5%. For the same compound, the growth in assay [7] is 19.6%; in [8] it was -16.5% (active); in [9], 21.6%; in assay [10], 0.931% (active).

On to `Ic1ccc(Nc2nc3nonc3nc2Nc2ccc(I)cc2)cc1`, for which the growth is -12.6% (active) in [1]; -36.6% (active) in assay [2]; 6.55% (active) in assay [3]; 34% in assay [4]; 19.3% in assay [5]; -19.9% (active) in assay [6]. Moreover, the growth in [7] is 28.5%; in assay [8], 9.01% (active); in assay [9] it was 19.2%; in [10] it was 3.09% (active).

For the compound `C=CN(C(=O)N1CCN(c2cc3c(cc2F)c(=O)c(C(=O)O)cn3C2CC2)CC1)c1nc(-c2ccccc2)cs1`, the growth is 86.2% in assay [1]; 93.4% in [2]; 91.3% in assay [3]; 102% in [4]; 93.1% in assay [5]; 87.8% in assay [6]. Moreover, the growth in [7] was 105%; in assay [8] it was 108%; in [9] it was 97.8%; in assay [10] it was 103%.

As to `Cc1ccc(C2CC(c3cccc(Nc4ccncc4)c3)=Nc3c(N)nc(N)nc3N2)cc1` (stereo not given), the growth in [1] is -4.18% (active); in assay [2], 44.9%; in [3], 38%; in [4], 95.5%; in assay [5], 81.2%; in assay [6], 97.9%. Further, the growth in assay [7] is 42.4%; in [8], 82.1%; in assay [9] it was 80%; in [10] it was 101%.

Take `Nc1nc(C(=O)N/N=C/c2ccc(F)cc2)nn1-c1ccc(S(N)(=O)=O)cc1`: the growth was 98.5% in assay [1]; 91% in assay [2]; 97.5% in assay [3]; 104% in assay [4]; 98.4% in [5]; 105% in [6]. Besides, the growth in assay [7] is 91.5%; in [8] it was 102%; in [9] it was 101%; in [10], 98.3%.

On to `Clc1ccc(-c2cc(-c3ccccc3)nc(N3CCN(CCCNc4ccnc5cc(Cl)ccc45)CC3)n2)cc1`, for which the growth in assay [1] is 5.44% (active); in assay [2], 4.72% (active); in assay [3] it was -47.5% (active); in assay [4], 33.5%; in [5] it was 9.85% (active); in [6], 106%. In addition, the growth was -62.4% (active) in assay [7], -47.9% (active) in assay [8], -17.9% (active) in assay [9] and 36% in [10].

The values above are taken from PubChem BioAssay (NCI).
